RORg inh: blocks mouse ROR gamma transcriptional activity; Potency, µM (highest dose often 53.6 µM), most hits filed as inhibitors; hit rate 5.4% among 310,000; P51450; Drosophila S2 Gal4-RORgamma UAS-luciferase reporter, 20 h; note: nearly all actives have a fitted effect of over 60% in size
Target sequence (P51450 whole entry, looked up, the tested form may be a part): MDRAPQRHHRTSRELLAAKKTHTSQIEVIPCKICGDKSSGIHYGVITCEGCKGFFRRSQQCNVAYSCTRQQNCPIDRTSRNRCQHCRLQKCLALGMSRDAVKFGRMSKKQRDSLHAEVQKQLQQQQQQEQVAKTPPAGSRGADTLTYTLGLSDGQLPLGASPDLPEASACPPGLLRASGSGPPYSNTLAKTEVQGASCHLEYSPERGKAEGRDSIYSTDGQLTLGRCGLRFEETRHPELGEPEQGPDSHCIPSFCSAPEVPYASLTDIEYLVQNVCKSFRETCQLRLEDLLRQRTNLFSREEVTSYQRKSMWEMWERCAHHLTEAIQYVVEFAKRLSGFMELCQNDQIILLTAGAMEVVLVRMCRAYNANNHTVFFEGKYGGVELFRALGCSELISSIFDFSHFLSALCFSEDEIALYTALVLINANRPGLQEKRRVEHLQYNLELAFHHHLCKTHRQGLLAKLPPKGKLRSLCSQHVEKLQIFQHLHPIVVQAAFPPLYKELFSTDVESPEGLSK
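ROR gamma transcriptional activity was tracked as Gal4-UAS luciferase output in stably transfected Drosophila Schneider cells, with compound added 1 hr before 700 uM copper sulfate induction and a 20 hr ambient-temperature incubation.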
TDP1 cell noCPT: qHTS for Inhibitors of human tyrosyl-DNA phosphodiesterase 1 (TDP1): qHTS in cells in absence of CPT. DT40 Tdp1-/- hTDP1 cells, no CPT, ATP luminescence, 48 h. Potency, µM (series often up to 46.2 µM), hits mostly inhibitors. hit rate 15% among 420,000; note: nearly all actives have a fitted effect of over 55% in size
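Compound effects on proliferation are scored in DT40 Tdp1-/-;hTDP1 cells in the absence of CPT. ATP levels (CellTiter-Glo luminescence) are recorded after a ≥48 hr, 37 °C incubation.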
IL1B secr inh: inhibitors of inflammasome signaling (IL-1 beta secretion); THP-1 LPS/ATP IL-1B secretion, AlphaLISA, 16 h; active compounds read low; activity change, % at 57.5 µM; hit rate 4.7% among 360,000; AID 743279; in the data active = activity change below about -50%; inconclusive = mostly about -30% to -49%
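THP-1 cells pretreated 1 hr with compounds (up to 57.5 uM final), then stimulated with LPS (250 ng/mL final) plus ATP (1.25 mM final); secreted IL-1B measured by AlphaLISA after 16 hr, decreased signal indicating inhibition.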
LDHA inh: inhibitors of human lactate dehydrogenase A; activity change, % (values are at about 110 or 230 µM); hit rate 0.15% among 480,000; P00338; purified LDHA, NADH/diaphorase-resazurin fluorescence; active compounds read low; in the data active = activity change below about -30%; inconclusive = mostly about -25% to -30%
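Remaining NADH was detected by diaphorase (0.133 mg/mL) converting 37 µM resazurin to fluorescent resorufin, read at 0 and 20 minutes. The preceding 5-minute room-temperature reaction used 2 nM LDHA, 0.2 mM sodium pyruvate and 0.06 mM NADH at pH 7.4.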
TDP1 cell CPT: DT40-hTDP1 cell growth loss with CPT; chicken DT40 Tdp1-/-;hTDP1 cells + 20 nM CPT, ATP luminescence, 48 h; Potency, µM (titrated, usually from 46.2 µM), actives largely listed as inhibitors; hit rate 12% among 420,000; AID 686979; note: nearly all actives have a fitted effect of over 55% in size
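Cell growth measured by CellTiter-Glo luminescence after a minimum 48 h, 37 C compound exposure with 20 nM CPT in Tdp1-knockout DT40 cells stably expressing hTDP1, seeded 400/well; qHTS titration format.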
VP16 counter: counter-screen for ROR gamma inhibitors: Gal4-VP16 reporter; Drosophila S2 Gal4-VP16 UAS-luciferase, luminescence, 20 h; Potency, µM (highest dose often 53.6 µM), hits mostly inhibitors; hit rate 3.5% among 310,000;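 note: Gal4-VP16 expression switched on by copper sulfate through the metallothionein promoter; nearly all actives have a fitted effect of over 50% in size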
Hits are given with their value; . = inactive; ? = inconclusive; / = not tested or not shown; ! = not active in a repeat; [ ] = another dose, or the depositor's remark. The list is not random: actives were taken first. Their share in the collection is about 18%. Unless noted, calls come from the whole dose curve; as a rule, active = well fitted curve in the direction sought with a large enough effect; inconclusive = small, poorly fitted or top-dose-only effect, or another doubt; inactive = no such curve, though single readings can be large; an effect the other way counts as inactive or inconclusive.

SMILES	RORg inh	TDP1 cell noCPT	IL1B secr inh	LDHA inh	TDP1 cell CPT	VP16 counter
CCCCNc1c(-c2cccc(OC)c2)nc2nc(C)cc(C)n12	/	16.4µM	.	.	18.4µM	/
Clc1ccc(-c2cc(C3CCNCC3)[nH]n2)cc1	.	25.9µM	?	.	23.1µM	.
O=C(CSc1ccc2nnc(-c3cccnc3)n2n1)Nc1ccc(F)cc1	.	.	.	.	.	.
COc1ccc(C(=O)NC(=S)NNC(=O)c2c(-c3ccccc3)noc2C)cc1OC	4µM	?	.	.	.	14µM
C/C(=N\Nc1nc(-c2cc(C)ccc2C)cs1)c1cc2c(ccc3ccccc32)oc1=O	?	16µM	.	.	?	.
COc1ccc2ccc(OC(=O)/C=C/c3csc(C)n3)cc2c1	/	/	/	.	/	/
COc1cccc(-c2nc(=S)c3c(o2)CCCC3)c1	.	.	.	.	.	.
Cc1ccc(N2C(=O)CC(N(CCc3ccccc3)C(=S)Nc3ccc(N(C)C)cc3)C2=O)cc1 (stereo not drawn)	.	?	?	.	18µM	.
O=C(CC12CC3CC(CC(C3)C1)C2)Nc1ccccc1C(=O)Cc1ccccc1	/	/	/	.	/	/
CC(=O)c1cccc(NC(=O)NCCc2ccc(Cl)cc2)c1	.	.	.	.	?	.
Cc1ccccc1S(=O)(=O)Cc1ccc(C(=O)NC2CCCCC2)o1	.	?	?	.	20.6µM	.
COc1ccc(N2CCN(C(=O)CCS(=O)(=O)c3ccc(C)cc3)CC2)cc1	/	.	.	.	?	/
COc1cc(OC)nc(C(NC(=O)C2CCN(Cc3ccc(Oc4ccccc4)cc3)CC2)c2ccccc2C)n1 (stereo not drawn)	/	?	-57.8	.	?	/
COc1ccc(S(=O)(=O)Nc2cccc(N(C)S(C)(=O)=O)c2)cc1C	?	21µM	.	.	26µM	.
O=c1c2nnn(-c3ccc(F)cc3)c2ncn1Cc1nc(-c2ccccc2)no1	/	/	/	.	/	/
CCc1cc(CC)n(-c2nc3c(c(=O)n(Cc4ccc(F)cc4)c(=O)n3C)n2C)n1	/	/	/	.	/	/
Cc1sc(NC(=S)NC(=O)CCc2ccccc2)c(C(N)=O)c1C	.	0.184µM	.	.	0.206µM	.
CCOC(=O)CN1CCCC1c1ccsc1 (stereo not drawn)	/	/	/	.	/	/
Cc1c(C(=O)N2CCOCC2)cc(C(C)(C)C)n1-c1ccccc1	.	20.6µM	.	.	?	.
O=C(c1ccc2n[nH]nc2c1)N1CCN(c2ccc(C(F)(F)F)cn2)CC1	/	?	.	.	16µM	/
Cc1cccc(OCc2nc(CC(=O)Nc3ccc(Cl)cc3)cs2)c1	/	?	/	.	21µM	/
CCCCCCSc1cccc(-c2nc3cc(C)ccn3c2NCc2ccccc2)c1	/	13µM	-84!	.	13µM	/
Cc1c(Cl)cccc1NC(=S)N(Cc1ccco1)C(C)c1ccccn1 (stereo not drawn)	10µM	?	.	.	?	?
Cc1cc(Cl)ccc1OCC(=O)N(Cc1ccc(N(C)C)cc1)CC1CCCO1 (stereo not drawn)	/	26µM	/	.	?	/
COc1ccccc1N(CC1CO1)S(=O)(=O)c1ccccc1 (stereo not drawn)	.	?	.	.	?	.
SMILES	RORg inh	TDP1 cell noCPT	IL1B secr inh	LDHA inh	TDP1 cell CPT	VP16 counter
C=CCOc1cccc(NC(=O)C2CC2)c1	/	/	/	.	/	/
CC1=NN(C(=O)CSCc2ccccc2)C(O)(c2ccc(Cl)cc2)C1 (stereo not drawn)	10µM	?	.	.	.	?
Cc1cccnc1N(Cc1cccs1)C(=O)Nc1cccc(Cl)c1	/	/	/	.	/	/
Cc1ccc(-c2ccccc2NC(=O)CCl)o1	.	21µM	-59	.	15µM	.
COc1cccc2sc(N3CCN(C(=O)c4ccc([N+](=O)[O-])o4)CC3)nc12	/	18.4µM	-83.9	.	20.6µM	/
Cc1ccc(C(C(=O)NCc2ccc(F)cc2)N(Cc2ccco2)C(=O)c2snc(C(N)=O)c2N)o1 (stereo not drawn)	.	14.6µM	-70.6	.	14.6µM	.
Cc1cc(NC(=O)C(C)OC(=O)c2cc3c(s2)CCC3)no1 (stereo not drawn)	/	/	/	.	/	/
CCc1ccccc1NC(=O)c1oc(=O)c2ccccc2c1-c1ccccc1	/	?	/	.	?	/
COc1ccc(C(=O)Oc2cc(-c3ccc(OC)c(OC)c3)cc(=O)c3c(C)oc(C)c23)cc1	/	18.4µM	/	.	?	/
O=C(O)c1ccnc(N2CCOCC2)c1	/	/	/	.	/	/
COc1cc(/C=N/N=C2/NC(=O)C(Cc3ccc(F)cc3)S2)ccc1O (stereo not drawn)	12.6µM	?	.	.	.	?
CCn1c(CCC(N)=O)nnc1SC(C)C(=O)c1c[nH]c2ccccc12 (stereo not drawn)	/	/	/	.	/	/
Cc1ccc(Cl)cc1N1CCN(C(=O)C2CCN(c3nnc(-n4cccc4)s3)CC2)CC1	.	16µM	.	.	?	11µM
COc1cc(/C=N/NC(=O)CSc2cc(C)c(Br)cc2C)ccc1O	.	?	.	.	?	.
COc1ccccc1CNC(=O)CSc1nc2nc(C)c(Cc3ccccc3C)c(C)n2n1	/	5.17µM	/	.	14.6µM	/
CC(NCc1ccc(N(C)C)cc1)C1CC2CCC1C2 (stereo not drawn)	.	?	-61	.	?	.
O=C(Nc1ccccc1I)c1cc[n+]([O-])cc1	/	/	/	.	/	/
COc1ccc(Cl)cc1NC(=O)c1cn(C2CCCC2)c(=O)c2c1c1ccccc1n2C	/	?	/	.	?	/
O=C(NC(=S)Nc1cccc(F)c1)c1cccc([N+](=O)[O-])c1	1.58µM	.	.	.	.	6.31µM
Oc1ccc(N=Cc2ccc(O)c(O)c2)cc1	4.5µM	?	-55	.	?	10µM
Cc1ccc(NC(=O)c2cc(S(=O)(=O)NC3CCCCC3)ccc2F)cc1Cl	/	21µM	/	.	23µM	/
C=CCNc1oc(-c2ccc(COc3cccc(C)c3)o2)nc1C#N	/	/	/	.	/	/
COc1ccccc1C(=O)NCC1CCN(c2ccc(S(=O)(=O)N3CCOCC3)cc2)CC1	.	23.1µM	.	.	20.6µM	.
CCCC(c1nnnn1CC1CCCO1)N1CCN(c2nc3ccccc3s2)CC1 (stereo not drawn)	.	?	.	.	?	.
